KCNQ2 enhance = enhances the rat KCNQ2 potassium channel; O88943; CHO-K1 KCNQ2, FluxOR thallium flux fluorescence; stronger effect = higher value; B-score at 10 µM; hit rate 0.54% among 310,000; AID 2239;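 active = fluorescence ratio B-score at least 3 SD of library B-scores, with initial fluorescence B-score within 3 of them, cut at about 5.3 in these data; same plate scores as AID 2156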;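 also: B-score of peak minus minimum over baseline fluorescence ratio after K+ and Tl+ stimulus; positive B-score means potentiation of KCNQ2 with more thallium influx and brighter signal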
KCNQ2 block = blocks the rat KCNQ2 potassium channel; hit rate 1.1% among 310,000; O88943; B-score at 10 µM; AID 2156; CHO-K1 KCNQ2, FluxOR thallium flux, 20 min; stronger effect = lower value;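 active = fluorescence ratio B-score at most minus 3 library SDs, with starting brightness B-score within 2 library SDs, cut at about -5.5 in these data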
* = called active by the depositor; i = inactive; . = no result given. A selection: hits, their analogues and other compounds. The true share with any hit is near 1.6%.

SMILES	KCNQ2 enhance	KCNQ2 block
O=C(OC1CCN(c2ncc(C(F)(F)F)cc2Cl)CC1)c1ccccc1	.	i
COc1ccc(NS(=O)(=O)c2ccc(NC(=O)C(CCSC)NC(N)=O)cc2)cc1 (stereo not given)	.	i
O=C(COC(=O)c1cccc(S(=O)(=O)N2CCCC2)c1)Nc1ccccc1	1.61	i
COC(=O)C1=C(C)NC(C)=C(C(=O)O[C@@H]2CCCN(Cc3ccccc3)C2)[C@@H]1c1cccc([N+](=O)[O-])c1	-5.78	-5.78*
COc1ccccc1CNC(=O)Cc1c[nH]c2ccccc12	.	i
CC(=O)N1CCC(N(CCCOC(C)C)S(=O)(=O)c2ccc([N+](=O)[O-])cc2)CC1	0.06	i
Clc1cc(Cl)cc(CSc2nnc(-c3sccc3-n3cccc3)o2)c1	-5.89	-5.89*
Cc1cccc(S(=O)(=O)Nc2nc3ccccc3nc2OC(C)C)c1	.	i
Cc1ccc(CNC(=O)c2ccc(OCC(C)C)cc2)n1C	.	i
CCOC(=O)c1c(N)sc(C(=O)OCCOC)c1C	0.46	i
Cc1nc(NC(=O)C2CCCC2)sc1Cc1ccc2c(c1)OCO2	0.1	i
Cc1ccccc1-c1nc2ccccc2c(=O)n1/N=C/c1ccc([N+](=O)[O-])cc1	.	i
Cc1ccn2c(NC(=O)C(C)(C)Oc3ccc(Cl)cc3)c(-c3cccs3)nc2c1	-6.36	-6.36*
CCc1nc(N2CCN(Cc3ccc4c(c3)OCO4)CC2)c2oc3ccccc3c2n1	-6.48	-6.48*
COc1ccc(CC(=O)Nn2c(-c3ccccc3)nc3ccccc3c2=O)cc1	9.92*	i
CCc1nnc(NC(=O)CSc2ccc(-c3ccc(-n4cccn4)cc3)nn2)s1	0.07	i
CCc1ccc(C(C)NC(=O)C2(C)CC2(Br)Br)cc1 (stereo not given)	0.22	i
CC(C)(CN1CCN(C(c2ccccc2)c2ccccc2)CC1)NS(=O)(=O)c1ccccc1	4.13	i
Cc1cccc(NC(=S)NCc2ccc3c(c2)OCO3)c1	0.23	i
O=C(Nc1cc(C(F)(F)F)ccc1N1CCOCC1)C1Cc2ccccc2CN1C(=O)c1ccco1 (stereo not given)	-6.45	-6.45*
Cc1cccc(OCC(=O)Nc2ccccc2N2CCN(C(=O)C(C)C)CC2)c1C	-5.85	-5.85*
Cc1ccc(-n2c(=S)[nH]c3sc4c(c3c2=O)CCc2ccccc2-4)cc1	.	i
CSc1nnc([C@@H]2CCCN2C(=O)OC(C)(C)C)o1	.	i
COc1cc(CNc2ncc(-c3ccc(Br)cc3)n2C)cc(OC)c1O	0.43	i
C/C(=N\NC(N)=S)c1ccccc1	.	i
SMILES	KCNQ2 enhance	KCNQ2 block
CC(=O)Nc1c2c(nn1-c1ccccc1)CSC2	0.7	i
CCOC(=O)c1c(NC(NC(C)=O)C(Cl)(Cl)Cl)sc2c1CCCC2 (stereo not given)	-6.48	-6.48*
O=C(O)/C=C/c1ccc(S(=O)(=O)N2CCN(CCN3C(=O)C4C5C=CC(C5)C4C3=O)CC2)cc1 (stereo not given)	.	i
O=[N+]([O-])c1cccc(NC(=S)N2CCN(c3ccccn3)CC2)c1	.	i
COc1ccc(/C=C2\Sc3ccc(C(=O)N4CCc5ccccc5C4)cc3N(C)C2=O)cc1	.	i
COc1cccc(C(=O)Nc2cccc3ccccc23)c1OC	-6.19	-6.19*
CCCc1nc(SCC(=O)N2CCCCCC2)c2c(=O)n(C)c(=O)n(C)c2n1	19*	i
COc1cc(NC(=S)N2CCCCC2C)c(OC)cc1Cl (stereo not given)	.	i
COc1cc(-c2cc(C(=O)Nc3cccc(C(C)=O)c3)c3ccccc3n2)cc(OC)c1OC	-5.61	-5.61*
CC1CCN(c2cc(N)c(Cl)cc2[N+](=O)[O-])CC1	-6.47	-6.47*
Cc1noc(C)c1CSc1ncnc2sc3c(c12)CCCCC3	5.53*	i
CCOC(=O)/C(C#N)=C/c1cc2ccccc2nc1N1CCCCC1	-6.46	-6.46*
O=C(/C=C/c1ccc(F)cc1)NCC1(c2ccccc2)CCOCC1	.	i
CC1(c2ccc(NC(=O)c3ccccc3F)cc2)CC1(Cl)Cl (stereo not given)	.	i
O=C(N/N=C/c1cccc(Oc2ccccc2)c1)c1cccc(Br)c1	.	i
COc1ccc(-c2cc3nc(-c4ccccc4)cc(N4CCC5(CC4)OCCO5)n3n2)cc1	-6.5	-6.5*
CCn1c(-c2cc(-c3ccccc3OC)nc3ccccc23)n[nH]c1=S	-7.18	-7.18*
COc1cc2c(cc1OC)CN(C(=O)/C=C/c1cccc([N+](=O)[O-])c1)CC2	.	i
Cc1ccccc1N1CCN(c2ncnc3c2cnn3Cc2ccc(Cl)cc2)CC1	-5.72	-5.72*
CCCCCCCC(=O)N/N=C/c1ccc([N+](=O)[O-])o1	8.17*	i
COc1ccccc1CC(=O)Nc1cccc2ccccc12	.	i
COc1ccc(OC)c(C2=NOC(C(=O)N3CCCc4ccccc43)C2)c1 (stereo not given)	.	i
COc1ccccc1C1CCN(C(=O)c2ccc(C(C)(C)C)cc2)CC1	-6.5	-6.5*
COC(=O)c1ccc(COc2cccc(C)c2C)cc1	1.12	i
O=C(c1cc(-c2cccnc2)nc2ccc(Cl)cc12)N1CCN(S(=O)(=O)c2cccs2)CC1	.	i
SMILES	KCNQ2 enhance	KCNQ2 block
CC1(C)Cc2cccc(OCC(=O)N3CCN(c4ccccc4Cl)CC3)c2O1	-6.17	-6.17*
COC(=O)c1ccc2c(c1)sc(=NC(=O)CCS(=O)(=O)c1ccccc1)n2C	.	i
Cc1ccc(/C=C/C(=O)N2CCN(c3ncccn3)CC2)o1	8.93*	i
O=C(O)C1CCC(=O)N1C(=O)OCc1ccccc1 (stereo not given)	0.92	i
CN(C)C(=O)NC1c2ccccc2-c2ccccc21	.	i
CC1=NN(C(N)=S)C(=O)C1N=Nc1cccc2ccccc12 (stereo not given)	.	i
CCc1cc(C(=O)O)c(NC(=O)C(c2ccccc2)c2ccccc2)s1	1.28	i
CC12CCC(C(=O)Nc3cccc(Cl)c3)(C(Br)C1=O)C2(C)C (stereo not given)	6.98*	i
C=C(C)C1CC=C(C)/C(=N/NC(=O)COc2cccc(C)c2)C1 (stereo not given)	1.41	i
Cc1nn(C(=O)CNC(=O)c2ccccc2)c(C)c1C	8.95*	i
COc1ccc(CC(=O)OC(C)C(=O)NCc2ccc3c(c2)OCO3)cc1OC (stereo not given)	.	i
NNC(=O)c1ccc(COc2ccc3ccccc3c2)o1	1.23	i
Fc1ccc(C(c2nnnn2C2CCCC2)N(Cc2ccco2)CC2CCCO2)cc1 (stereo not given)	.	i
CC1(C)CC(=O)C(=Cc2cn(CCC#N)nc2-c2ccc(Cl)cc2)C(=O)C1	3.75	i
CC(=O)c1cccc(CN2CCC(C(=O)Nc3ccc(-c4cccc(C)c4)cc3)CC2)c1	0.01	i
CC(=O)/C(=N\Nc1ccccc1)Sc1cccc2cccnc12	.	i
O=C(CCc1ccccc1)OCCOC(=O)CCc1ccccc1	0.01	i
CCC(C)C1Nc2ccc(C(=O)NCCc3ccc(OC)c(OC)c3)cc2NC1=O (stereo not given)	0.28	i
O=C(O)Cc1ccc(NC(=S)Nc2ccc(Br)cc2Cl)cc1	.	i
CC(C)(C)NC(=O)c1cnn(-c2ccccc2)c1NC(=O)c1ccccc1	.	i
COc1cccc(-c2cc3nc4c(c(N5CCC6(CC5)OCCO6)n3n2)CCC4)c1	-7.01	-7.01*

Screens: PubChem BioAssay, Johns Hopkins Ion Channel Center
